Molecules are shown by their SMILES. Measured potencies and affinities stand elsewhere. Activity calls are given as the source filed them.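 The calls were made as follows: active = absorbance falls by 30% or more versus neutral controls, with a potency fitted within twice the top valid dose; inconclusive = no clear call, values can overlap the other calls; inactive = change opposite to expected direction, plus the rest.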

The target of the experiment is Protein disulfide-isomerase (Homo sapiens) (UniProt P07237). Description: inhibition of PDI-driven insulin aggregation – biochemical, turbidity, absorbance, cherry-picked samples, dose response (AID 602350). The following applies: recombinant PDI insulin aggregation, absorbance 650 nm, 90 min; series mostly up to 19.5 µM.
Sequence of Protein disulfide-isomerase (Homo sapiens) (P07237 whole entry, looked up): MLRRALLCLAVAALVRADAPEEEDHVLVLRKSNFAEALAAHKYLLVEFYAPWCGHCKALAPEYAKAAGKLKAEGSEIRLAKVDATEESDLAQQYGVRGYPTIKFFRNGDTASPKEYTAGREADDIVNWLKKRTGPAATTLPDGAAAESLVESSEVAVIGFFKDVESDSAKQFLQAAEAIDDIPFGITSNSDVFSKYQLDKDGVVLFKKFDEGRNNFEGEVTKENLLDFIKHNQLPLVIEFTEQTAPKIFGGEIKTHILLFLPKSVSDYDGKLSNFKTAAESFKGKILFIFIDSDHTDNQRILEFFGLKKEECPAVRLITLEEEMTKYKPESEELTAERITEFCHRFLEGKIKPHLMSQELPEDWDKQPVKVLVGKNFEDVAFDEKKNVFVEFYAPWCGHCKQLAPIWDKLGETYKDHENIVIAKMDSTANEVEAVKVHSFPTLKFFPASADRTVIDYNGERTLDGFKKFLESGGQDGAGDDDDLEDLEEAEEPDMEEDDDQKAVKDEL
As for `COC(=O)c1ccc(COC(=O)CSCC(=O)Nc2ccc(C)cc2C)cc1`, the result was inactive.
Consider `CCOc1ccc(CCN2C(=O)C(=O)N([C@@H](CC(C)C)CN3CCC[C@@H]3CN3C(=O)C(=O)NC[C@@H]3Cc3ccccc3)C[C@@H]2Cc2ccc(O)cc2)cc1`, for which the result was inactive.
The result for `CC[C@]12c3[nH]c4cc(-c5ccco5)ccc4c3CCN1C(=O)[C@@H](CC(=O)NCC13CC4CC(CC(C4)C1)C3)C[C@@H]2C(=O)N1CCN(C(=O)c2ccco2)CC1` reads “inactive”.
For the compound `O=C(CCS(=O)(=O)c1ccccc1)N(CCCN1CCOCC1)c1nc2ccccc2s1`, the result was inactive.
The result for `CC(=O)NC1(c2nnnn2CCOC(=O)Nc2ccc(Cl)cc2)CCCCC1` reads “inactive”; that for `CCOc1ccc(C(=O)NCC(=O)OCC(=O)N(C)CC(=O)Nc2ccccc2CC)cc1OCC`, “inactive”.
The result for `CC1(C(=O)N2CCCCC2)CCN1C(=O)Cc1ccc(-c2ccccc2)cc1` (stereo not given) reads “inactive”; that for `O=C(COC(=O)c1ccccc1NC(=O)c1ccco1)NCCC1=CCCCC1`, “inactive”; that for `Cc1ccc(S(=O)(=O)c2ccc(Oc3cccc(C)c3)cc2)cc1`, “inactive”.
The result for `CCc1ccc2[nH]c(=O)c(CN(Cc3ccccc3OC)Cc3nnnn3Cc3ccco3)cc2c1` reads “inactive”; that for `COc1c(Br)cc(C(N)=O)cc1OCc1ccccc1`, “inactive”.
On to `C=CCn1c(SCC(=O)Nc2ccc(N(C)C)cc2)nnc1-c1cccc(C)c1`, for which the outcome was inactive.
The result for `COC(=O)c1ccc(NC(=S)NCCc2cccc(C)c2)cc1` reads “inactive”.
For the compound `COc1ccc(OC)c(CN2CCN(Cc3cc(=O)oc4cc(O)ccc34)CC2)c1`, the outcome was inactive.
As to `CCOC(=O)C1(CCOc2ccccc2)CCN(Cc2ccccc2O)CC1`, the outcome was inactive.
